Assay results as given in PubChem BioAssay (EPA / NIEHS).
Active and inactive are the calls of the source. How the source made its calls: active means hit-call score of the fitted dose curve at least 0.9, where 1 is the maximum; inactive means score below 0.9.

Test: ATG_SREBP_CIS: Attagene CIS-FACTORIAL HepG2 Assay for human Sterol Regulatory Element Binding (SREBP) (AID 2282962)
Conditions: HepG2 Attagene cis-factorial SREBP reporter, mRNA; actives raise or lower the signal
Summary of the method: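 Endogenous factor activity is measured in HepG2 through multiplexed reporter units under cis-element control. Following a 24 h incubation, reporter transcripts are reverse-transcribed, PCR-amplified and sized by capillary electrophoresis; activity is fitted in both directions relative to DMSO.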

SMILES | outcome | AC50
CCCN(CCC)S(=O)(=O)c1ccc(C(=O)O)cc1 | inactive | –
C=C1CC[C@H](O)C/C1=C/C=C1\CCC[C@]2(C)[C@@H]([C@H](C)/C=C/[C@H](C)C(C)C)CC[C@@H]12 | inactive | –
CCC(C)S (stereo unspecified) | inactive | –
CCN(CC)C(=O)N(CC)CC | inactive | –
COC(=O)c1ccc([N+](=O)[O-])cc1 | inactive | –
c1ccc2[nH]cnc2c1 | inactive | –
COC(=O)C=C(C)CCC=C(C)C | inactive | –
CC(C)(N=C=O)c1cccc(C(C)(C)N=C=O)c1 | inactive | –
N#Cc1ccc(CC(=O)c2cccc(C(F)(F)F)c2)cc1 | inactive | –
CCCCC1(COC(=O)CCC(=O)O)C(=O)N(c2ccccc2)N(c2ccccc2)C1=O | inactive | –
Nc1ccc2cc(S(=O)(=O)O)cc(O)c2c1N=Nc1ccccc1C(F)(F)F | inactive | –
NC1CCCCC1N (stereo unspecified) | inactive | –
CCC1(C)NC(=O)NC1=O (stereo unspecified) | inactive | –
CC1C2CC(CC2C2CCCC(O)C2)C1(C)C (stereo unspecified) | inactive | –
CCCC(O)C(O)CO (stereo unspecified) | inactive | –
CC(C)CC(C)CC(O)CC(C)C (stereo unspecified) | inactive | –
CCOC(=O)C(C#N)=C(c1ccccc1)c1ccccc1 | – | 33.3 µM (active)
Cc1ccc(S(N)(=O)=O)cc1 | inactive | –

SMILES | outcome | AC50
CC1(C)O[C@@H]2C[C@H]3[C@@H]4CCC5=CC(=O)C=C[C@]5(C)[C@@]4(F)[C@@H](O)C[C@]3(C)[C@]2(C(=O)CO)O1 | inactive | –
CC(C)(CO)[C@@H](O)C(=O)NCCC(=O)O | inactive | –
Cc1c(Cl)cccc1[N+](=O)[O-] | inactive | –
CC1(C)COCN1 | inactive | –
CCCOC(=O)c1c(Cl)c(Cl)c(Cl)c(Cl)c1C(=O)OCCC | – | 100 µM (active)
CC(C)Nc1nc(N)nc(Cl)n1 | inactive | –
OCCCCC(O)CO (stereo unspecified) | inactive | –
Cc1cc(=O)oc2cc(N(C)C)ccc12 | – | 100 µM (active)
CS(=O)(=O)OCCCCOS(C)(=O)=O | inactive | –
CCOC(=O)C1OC1c1ccccc1 (stereo unspecified) | inactive | –
CCOc1ccc(N=Nc2ccc(C=Cc3ccc(N=Nc4ccc(OCC)cc4)cc3S(=O)(=O)O)c(S(=O)(=O)O)c2)cc1 | inactive | –
CN(C)c1cccc(O)c1 | inactive | –
O=C(O)CCCCCCCCCCCC(=O)O | inactive | –
N[C@@H](Cc1cc(I)c(Oc2cc(I)c(O)c(I)c2)c(I)c1)C(=O)O | – | 22.7 µM (active)
O=C(c1ccccc1)C(O)c1ccccc1 (stereo unspecified) | inactive | –
C[Si]1(C)O[Si](C)(C)O[Si](C)(C)O1 | inactive | –
COc1cc(Cl)c(OC)cc1N | inactive | –
C=CCCC(=O)/C=C/C1C(C)=CCCC1(C)C (stereo unspecified) | – | 100 µM (active)
